Measured values: PubChem BioAssay (NCI)
The panel holds about 83,000 compounds, 20% with a hit somewhere; the sample as a whole holds those more often.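 Cells were grown in 96-well plates and exposed to the test compound at a single concentration for 48 hours; results are reported as percent growth, with values below 10 considered active.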 Active and inactive are the calls of the source.

The molecules below were run on A498 renal (assay: NCI-60 one-dose screen, 48 h (100 = growth as untreated, 0 = no growth, -100 = all killed)). Settings: 10 µM unless noted.

Row | SMILES | growth
1 | Cn1cc(-c2cc3nc(-c4cn(C)c5ncccc45)cc(N)n3n2)c2cc(Cl)ccc21 | -75.9% (active)
2 | CC12CC[C@@H]3[C@]4(C)COC(c5c(F)cccc5F)O[C@@H]4CC[C@@]3(C)[C@@H]1CC(C1=CCOC1=O)O2 (some centres not stated) | 106% (inactive)
3 | Cc1nc(Nc2ncc(C(=O)Nc3c(C)cccc3Cl)s2)cc(N2CCN(CCCNC(=O)COc3ccc(C4CCC(=O)NC4=O)cc3)CC2)n1 (configuration not stated) | 7.95% (active)
4 | Cn1cc(NC(=O)c2cc(NC(=O)c3ccc(/C=C/c4ccccc4)cc3)cn2C)cc1C(=O)NCCCN1CCOCC1 | 90.6% (inactive)
5 | Cc1ccccc1[C@H]1C(C(=O)c2ccc(Cl)cc2)C2(N[C@@H]1c1ccccc1)C(=O)Nc1ccc(Br)cc12 (some centres not stated) | 44.3% (inactive)
6 | Brc1ccc(N/N=C/c2c[nH]c3ccc(Br)cc23)nc1 | -21.3% (active)
7 | C=C1CCC2C3(C)COC(c4ccccc4)OC3CCC2(C)C1CC(Sc1ccccc1)C1=CCOC1=O (configuration not stated) | 140% (inactive)
8 | Clc1cccc(N/N=C/c2c[nH]c3ccc(Br)cc23)n1 | 79.9% (inactive)
9 | COc1c(F)ccc(C(=O)Nc2ccc3nc(NC(=O)C4CCCN(S(=O)(=O)c5cccc(C(F)(F)F)c5)C4)sc3c2)c1F (configuration not stated) | 101% (inactive)
10 | O=c1oc2ccc(Br)cc2cc1C1=CSc2nc3sc4c(c3c(=O)n2N=C1)CCCC4 | 177% (inactive)
11 | CC(=O)/C=C/c1cccc2c1C(=O)NC(C)(c1cc3cc(Br)ccc3oc1=O)N2 (configuration not stated) | 104% (inactive)
12 | O=c1[nH]c(=O)c2c(-c3cc4ccccc4oc3=O)ccnc2[nH]1 | 148% (inactive)
13 | O=C(/C=C/Nc1ccc2oc(=O)ccc2c1)c1cc2cc(Br)ccc2oc1=O | 144% (inactive)
14 | CC1(c2cc3cc(Cl)ccc3oc2=O)NC(=O)c2c(/C=C/C(=O)OC3CC4CCC3(C)C4(C)C)cccc2N1 (configuration not stated) | 118% (inactive)
15 | COc1ccc(-c2ccnc(SCc3cc4ccccc4[nH]c3=O)n2)cc1OC | -18.9% (active)
16 | CC12CC[C@@H]3[C@]4(C)COC(c5cn[nH]c5-c5cccc(Br)c5)O[C@@H]4CC[C@@]3(C)[C@@H]1CC(C1=CCOC1=O)O2 (some centres not stated) | 81.8% (inactive)

Row | SMILES | growth
17 | O=C(c1ccc(OCCN2CCOCC2)cc1)C1[C@H](c2ccc(Cl)cc2)[C@@H](c2ccccc2)NC12C(=O)Nc1ccc(Br)cc12 (some centres not stated) | 91.5% (inactive)
18 | COc1ccc2c(c1)c(/C=N/Nc1ccc3ccccc3n1)cn2C | 83.3% (inactive)
19 | CN(C)CCOc1ccc(C(=O)C2[C@H](c3ccc(Cl)cc3)[C@@H](c3ccccc3)NC23C(=O)Nc2ccc(Br)cc23)cc1 (some centres not stated) | 96% (inactive)
20 | O=c1[nH]c2ccc(Cl)cc2cc1CSc1nccc(-c2ccc(Cl)cc2)n1 | 98.4% (inactive)
21 | COc1cccc(/C=C/c2nc3ccccc3c(=O)n2CC(=O)Nc2ccc(Cl)cc2)c1 | 25.1% (inactive)
22 | CCCSc1nc(Nc2ccc(S(N)(=O)=O)cc2)c(C#N)c(-c2cc(OC)c(OC)c(OC)c2)n1 | 80.8% (inactive)
23 | CC(/C=C1\SC(=S)N(CCCC(=O)NC(CC(C)C)C(=O)O)C1=O)=C\c1ccccc1 (configuration not stated) | 145% (inactive)
24 | COc1ccc(/C=C/c2nc3ccccc3c(=O)n2CC(=O)Nc2ccc(Cl)cc2)cc1 | 118% (inactive)
25 | Cn1cc(-c2cc3nc(-c4cn(C)c5ncc(Br)cc45)cc(N)n3n2)c2cc(Cl)ccc21 | -1.96% (active)
26 | Cn1cc(-c2cc(N)n3nc(-c4cn(C)c5ncccc45)cc3n2)c2cccnc21 | 87.2% (inactive)
27 | Cc1ccc([C@H]2C(C(=O)c3ccc(Cl)cc3)C3(N[C@@H]2c2ccccc2)C(=O)Nc2ccc(Cl)cc23)cc1 (some centres not stated) | 94% (inactive)
28 | O=C(Cn1c(/C=C/c2ccccc2)nc2ccccc2c1=O)Nc1ccc(Cl)cc1 | -15.5% (active)
29 | CC12CC[C@@H]3[C@]4(C)COC(c5cn[nH]c5-c5cccc(Cl)c5)O[C@@H]4CC[C@@]3(C)[C@@H]1CC(C1=CCOC1=O)O2 (some centres not stated) | 73.6% (inactive)
30 | CCCCSc1nc(Nc2ccc(S(N)(=O)=O)cc2)c(C#N)c(-c2cc(OC)c(OC)c(OC)c2)n1 | 88.1% (inactive)
31 | CCOC(=O)/C=C/c1cccc2c1C(=O)NC(C)(c1cc3cc(Cl)ccc3oc1=O)N2 (configuration not stated) | 30.3% (inactive)
32 | O=C(c1ccc(OCCN2CCOCC2)cc1)C1[C@H](c2ccc(Cl)cc2)[C@@H](c2ccccc2)NC12C(=O)Nc1ccc(Cl)cc12 (some centres not stated) | 88% (inactive)
